Test results: PubChem BioAssay (NCATS)
Inconclusive results are not listed. Calls of active or inactive are those of the source. Unless noted, the call rests on the fitted dose curve.

Tests used:
[1] = molecular target: Lysosomal acid glucosylceramidase (Homo sapiens) (UniProt P04062); assay: Glucocerebrosidase-p2 (AID 348; in the data active means potency below about 10 µM; further: potency means the concentration at half of the fitted maximal effect); details: purified GBA, blue fluorogenic substrate, 40 min
Method in brief: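 Normal human glucocerebrosidase (0.2 nM) with blue fluorogenic substrate (80 uM final) in citrate/phosphate pH 5.9 with 10mM sodium taurocholate, 0.01% tween-20; 40 min RT, NaOH/glycine stop; fluorescence Ex 365/Em 440; AC50 from a titration from 0.6 nM upwards.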

[2] = AP1 Signaling Pathway (AID 357; active means well fitted curve in either direction with a large enough effect, not every such curve was filed as active;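 further: ME-180 reporter cells stimulated with EGF at its EC50 level; on the % scale 0 is the no-effect control and ±100 the full control effect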); details: ME-180 AP-1-bla reporter, EGF-induced, beta-lactamase ratio, 5 h; at 7.69 µM (top of the series) unless noted
Method in brief: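 Titration-series screen for positive or negative modulators of EC50 EGF-induced signaling in ME-180 cells carrying an AP-1-driven beta-lactamase reporter. After 5 hours at 37 degrees Celsius, CCF4 460nm/530nm emission ratio gave %Activity; AC50 values derived.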

[3] = molecular target: Cytochrome P450 1A2 (Homo sapiens) (UniProt P05177); assay: p450-cyp1a2 (AID 410); details: recombinant CYP1A2, luciferin-ME demethylation, luminescence; series mostly up to 57 µM; further: potency means the concentration at half of the fitted maximal effect;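 on activity change, negative = inhibition: -100% = full effect of reference inhibitor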
Method in brief: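 20nM CYP1A2, 100uM Luciferin-ME (=Km), 100mM KPO4; cpd 10 min RT; +NADPH regen, 60 min RT; stop/detect 20 min; luminescence. Normalized to furafylline 57 uM = full inhibition.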

[4] = Stat Signaling Pathway (AID 446; active means well fitted curve in either direction with a large enough effect, not every such curve was filed as active;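 further: ME-180 cervical cancer cells given 40 pM IL-6 alongside compound; SIE-controlled beta-lactamase reporter measured as 460/530 nm FRET emission ratio; on the % scale 0 is the no-effect control and ±100 the full control effect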); details: ME-180 (cervical carcinoma) SIE beta-lactamase reporter, IL-6 stimulated, 5 h; at 7.69 µM (top of the series) unless noted
Method in brief: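 FRET read-out (405 nm excitation, 460/530 nm emission) of a beta-lactamase reporter under a STAT-inducible element in ME-180 cervical carcinoma cells. Cells with compound receive 40 pM IL-6 for 5 h. Values are normalised to AC90 stimulation and AC90 JAK-inhibitor controls.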

[5] = molecular target: Glucocorticoid receptor (Homo sapiens) (UniProt P04150); assay: GR-EFC Redistribution (AID 451); details: CHO-K1 GR-EFC translocation, beta-gal luminescence, 2 h; further: potency means the concentration at half of the fitted maximal effect
Method in brief: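 CHO-K1 cells expressing nuclear EA and GR-ED fragments of b-gal; compounds titrated up to 46 uM final, 2 h at 37 C. GR nuclear translocation read as complemented b-gal luminescence after 1 h RT detection.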

[6] = molecular target: Mitogen-activated protein kinase 10 (Mus musculus) (UniProt Q61831); assay: JNK3 AlphaScreen Assay (AID 530; active means well fitted curve in either direction with a large enough effect, not every such curve was filed as active;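 further: kinase came from lysate of stimulated human HepG2 cells; signal reports phosphorylation of biotinylated GST-cJun 1-79 at Ser73 with 10 µM ATP; on the % scale 0 is the no-effect control and ±100 the full control effect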); details: JNK3 lysate, c-Jun phosphorylation; series mostly up to 57.1 µM
Method in brief: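 HepG2 lysate (IL-1b/TNFa pre-activated) + biotin-GST-cJun 1-79 + anti-pSer73 cJun; cpd titration, 15 min RT; ATP 10 uM start; Tris pH 7.6, MgCl2, DTT, vanadate; beads in EDTA buffer; AlphaScreen.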

[7] = molecular target: 3',5'-cyclic-AMP phosphodiesterase 4B (Homo sapiens) (UniProt Q07343); assay: qHTS Assay for Inhibitors of PDE-IV (AID 607; active means well fitted activation curve with a large enough effect in the main read-out, with a control signal flat, not every such curve was filed as active; further: % of control where 0% means no effect); details: HEK293 ACTOne CNG channel cells, membrane potential fluorescence; series mostly up to 22.9 µM
Method in brief: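 Cell-based read-out of cAMP via a modified cyclic nucleotide-gated channel and membrane potential dye (535/590 nm) in HEK293 cells expressing PDE4 endogenously. Compounds tested up to 22.9 uM final; 100 uM RO 20-1724 reference.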

[8] = qHTS Assay for Lipid Storage Modulators (AID 1519); details: Drosophila S3 cells, BODIPY lipid droplet/cell ratio, laser cytometry, cells loaded with oleic acid; for activity change, negative = inhibition: at 57.5 µM (top of the series)
Method in brief: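 Cells seeded at 5,000 per well were treated with compounds over a concentration series and loaded with oleic acid (400 uM, as added). Lipid droplet fluorescence (488 nm excitation, 500-530 nm channel) was read by laser-scanning cytometry and normalized to 20 uM Triacsin C.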

[9] = Primary qHTS for small molecule stabilizers of the endoplasmic reticulum resident proteome: Secreted ER Calcium Modulated Protein (SERCaMP) assay (AID 1508630; active means well fitted curve in the direction sought with a large enough effect; an effect the other way counts as inactive or inconclusive; further: on the % scale 0 is the no-effect control and ±100 the full control effect); details: SH-SY5Y GLuc-SERCaMP (Gaussia luciferase released on ER calcium loss) secretion, thapsigargin, luminescence; series mostly up to 38.4 µM
Method in brief: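 The SH-SY5Y reporter protocol was run at 3 concentrations up to 38.3 uM (primary) or 11 concentrations (follow-up): 16 h compound, 100 nM thapsigargin for 4 h, then extracellular luciferase luminescence.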

[10] = molecular target: Cytochrome P450 2C9 (Homo sapiens) (UniProt P11712); assay: qHTS Assay for Inhibitors and Substrates of Cytochrome P450 2C9 (AID 883; active means well fitted curve in the direction sought with a large enough effect; an effect the other way counts as inactive or inconclusive; further: potency means the concentration at half of the fitted maximal effect; nearly all actives have a fitted effect of over 60% in size); details: recombinant CYP2C9, luciferin-H luminescence, 60 min; series mostly up to 57.1 µM
Method in brief: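 10nM CYP2C9 + 100uM Luciferin-H (=KM), 25mM KPO4; cpd 10 min 37C; NADPH regen, 60 min 37C; stop/detect with P450 Glo-Buffer 20 min; luminescence. Norm. to 57uM sulphaphenazole as full inhibition.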

[11] = molecular target: Cytochrome P450 3A4 (Homo sapiens) (UniProt P08684); assay: qHTS Assay for Activators of Cytochrome P450 3A4 (AID 885; active means well fitted curve in the direction sought with a large enough effect; an effect the other way counts as inactive or inconclusive; further: nearly all actives have a fitted effect of over 65% in size); details: recombinant CYP3A4, Luciferin-PPXE luminescence, 60 min; series mostly up to 57.1 µM
Method in brief: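 Luminescent readout of luciferin formed from 25 uM Luciferin-PPXE (KM level) by 20 nM CYP3A4 in 200 mM KPO4, with 60 min NADPH-driven reaction at room temperature after 10 min compound exposure. Ketoconazole (57 uM) defined 100% inhibition.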

[12] = molecular target: Glucocorticoid receptor (Homo sapiens) (UniProt P04150); assay: GR-GFP Redistribution (AID 450;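 active means compounds whose dose series gives a full or clear partial fitted curve of increased nuclear translocation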; further: potency means the concentration at half of the fitted maximal effect); details: U2OS GR-GFP nuclear translocation, laser cytometry, 2 h
[13] = molecular target: Cytochrome P450 3A4 (Homo sapiens) (UniProt P08684); assay: qHTS Assay for Inhibitors and Substrates of Cytochrome P450 3A4 (AID 884; active means well fitted curve in the direction sought with a large enough effect; an effect the other way counts as inactive or inconclusive; further: potency means the concentration at half of the fitted maximal effect; nearly all actives have a fitted effect of over 50% in size); details: recombinant CYP3A4, Luciferin-PPXE luminescence; series mostly up to 57.1 µM
Method in brief: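 Luminescent readout of luciferin produced by CYP3A4 (20 nM) dealkylation of Luciferin-PPXE, 25 uM (its KM). NADPH-driven reaction ran 60 min at RT after 10 min compound preincubation; data scaled to 57 uM ketoconazole as 100% inhibition.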

[14] = Confirmation and Secondary Assay for Modulators of Hemoglobin Beta Chain Splicing at IVS2 654 locus (AID 910; active means well fitted curve in the direction sought with a large enough effect; an effect the other way counts as inactive or inconclusive;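 further: HeLa cells stably carrying EGFP split by mutant beta-globin IVS2-654 intron; % of control where 0% means no effect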); details: HeLa EGFP-654 splicing reporter, GFP fluorescence, 48 h; series mostly up to 38.3 µM
Method in brief: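 HeLa cells stably expressing EGFP interrupted by β-globin IVS2-654 intron, seeded overnight in Opti-MEM/2% FCS, then treated 2 days at 37 °C. Restored splicing read as total peak GFP intensity per well by laser scanning cytometry (488 nm excitation, 500–520 nm emission); 500 nM antisense PNA as control.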

[15] = Confirmation and Secondary Assay for Modulators of Hemoglobin Beta Chain Splicing at IVS2 705 locus (AID 930; active means well fitted curve in the direction sought with a large enough effect; an effect the other way counts as inactive or inconclusive;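 further: HeLa cells stably expressing the EGFP-705 splicing reporter; GFP fluorescence per well restored by corrected splicing of the IVS2-705 intron in EGFP; % of control where 0% means no effect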); details: HeLa EGFP-705 splicing reporter, GFP fluorescence, 48 h; series mostly up to 38.3 µM
Method in brief: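 Secondary splice-site specificity test uses HeLa expressing CMV-driven EGFP interrupted by IVS2-705; cells were treated 2 days at 37C with 500 nM antisense PNA as positive control.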

[16] = molecular target: Ubiquitin carboxyl-terminal hydrolase 1 (Homo sapiens) (UniProt O94782); assay: Inhibitors of USP1/UAF1: Pilot qHTS (AID 504865; active means well fitted curve in the direction sought with a large enough effect; an effect the other way counts as inactive or inconclusive;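 further: rhodamine fluorescence freed from ubiquitin-rhodamine substrate followed over time; top concentration of the series differs between compounds; on the % scale 0 is the no-effect control and ±100 the full control effect; nearly all actives have a fitted effect of over 35% in size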); details: purified USP1/UAF1, Ub-rhodamine cleavage fluorescence; series mostly up to 54.9 µM
Method in brief: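 Deubiquitinase activity followed as kinetic rhodamine fluorescence release from 150 nM Ub-Rho. 1 nM USP1/UAF1 with compound, after 15 min room-temperature preincubation, in HEPES pH 7.8 buffer containing TCEP, EDTA, BSA and Tween-20.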

[17] = measured here: cell count channel max response
[18] = measured here: lipid channel max response

Chain of Glucocorticoid receptor (Homo sapiens) (P04150 whole entry, looked up, the tested form may be a part): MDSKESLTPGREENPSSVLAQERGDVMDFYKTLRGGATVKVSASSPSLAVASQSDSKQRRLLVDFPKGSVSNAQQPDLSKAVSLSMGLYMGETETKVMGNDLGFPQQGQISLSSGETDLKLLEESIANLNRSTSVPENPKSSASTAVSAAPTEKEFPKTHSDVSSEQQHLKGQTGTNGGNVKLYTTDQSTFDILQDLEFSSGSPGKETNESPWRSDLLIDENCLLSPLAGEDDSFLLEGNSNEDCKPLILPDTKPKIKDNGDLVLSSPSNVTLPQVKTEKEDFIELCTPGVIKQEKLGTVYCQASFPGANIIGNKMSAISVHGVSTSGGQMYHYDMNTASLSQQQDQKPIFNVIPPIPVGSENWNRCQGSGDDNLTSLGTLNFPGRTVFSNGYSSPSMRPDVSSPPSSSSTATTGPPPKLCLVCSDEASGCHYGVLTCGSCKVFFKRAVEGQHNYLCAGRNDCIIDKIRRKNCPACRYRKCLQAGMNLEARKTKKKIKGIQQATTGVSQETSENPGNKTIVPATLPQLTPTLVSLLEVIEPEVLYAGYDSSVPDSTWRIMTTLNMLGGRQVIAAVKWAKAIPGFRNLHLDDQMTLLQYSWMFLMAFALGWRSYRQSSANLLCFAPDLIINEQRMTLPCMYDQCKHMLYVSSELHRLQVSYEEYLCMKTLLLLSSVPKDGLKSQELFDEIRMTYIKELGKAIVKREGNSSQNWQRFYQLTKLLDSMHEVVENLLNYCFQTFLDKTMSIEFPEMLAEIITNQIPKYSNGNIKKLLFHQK
Chain of 3',5'-cyclic-AMP phosphodiesterase 4B (Homo sapiens) (Q07343 whole entry, looked up): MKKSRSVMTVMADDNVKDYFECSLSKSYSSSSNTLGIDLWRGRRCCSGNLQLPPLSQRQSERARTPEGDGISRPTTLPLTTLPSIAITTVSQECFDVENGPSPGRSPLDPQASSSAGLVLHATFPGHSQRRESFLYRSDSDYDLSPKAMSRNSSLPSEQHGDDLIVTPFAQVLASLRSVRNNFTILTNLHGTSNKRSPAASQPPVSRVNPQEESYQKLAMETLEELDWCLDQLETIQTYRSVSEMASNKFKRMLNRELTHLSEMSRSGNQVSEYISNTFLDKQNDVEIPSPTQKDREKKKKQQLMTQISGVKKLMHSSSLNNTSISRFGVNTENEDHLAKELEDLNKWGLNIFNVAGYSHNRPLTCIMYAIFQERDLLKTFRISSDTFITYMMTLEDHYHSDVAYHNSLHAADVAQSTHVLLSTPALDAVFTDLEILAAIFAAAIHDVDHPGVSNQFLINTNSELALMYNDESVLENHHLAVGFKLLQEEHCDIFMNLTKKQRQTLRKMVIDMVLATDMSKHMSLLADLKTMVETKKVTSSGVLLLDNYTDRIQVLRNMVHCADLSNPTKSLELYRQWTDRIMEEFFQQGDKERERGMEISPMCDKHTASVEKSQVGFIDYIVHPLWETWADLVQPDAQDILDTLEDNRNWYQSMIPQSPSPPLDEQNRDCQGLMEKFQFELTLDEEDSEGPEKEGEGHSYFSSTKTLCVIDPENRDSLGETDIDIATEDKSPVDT
Chain of Cytochrome P450 3A4 (Homo sapiens) (P08684 whole entry, looked up): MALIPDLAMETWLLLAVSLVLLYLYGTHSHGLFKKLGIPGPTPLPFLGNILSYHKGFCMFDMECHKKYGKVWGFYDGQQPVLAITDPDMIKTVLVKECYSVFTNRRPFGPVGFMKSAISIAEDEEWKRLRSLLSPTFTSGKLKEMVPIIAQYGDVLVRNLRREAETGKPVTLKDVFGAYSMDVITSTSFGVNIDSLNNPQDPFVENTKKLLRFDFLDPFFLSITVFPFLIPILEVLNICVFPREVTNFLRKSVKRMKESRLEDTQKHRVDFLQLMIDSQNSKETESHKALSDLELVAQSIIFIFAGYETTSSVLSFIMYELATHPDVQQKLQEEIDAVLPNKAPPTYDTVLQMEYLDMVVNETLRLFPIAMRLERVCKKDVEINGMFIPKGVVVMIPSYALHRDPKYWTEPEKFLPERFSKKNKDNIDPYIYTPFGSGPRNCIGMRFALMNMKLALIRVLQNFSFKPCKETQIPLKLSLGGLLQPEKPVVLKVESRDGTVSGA
Chain of Cytochrome P450 1A2 (Homo sapiens) (P05177 whole entry, looked up): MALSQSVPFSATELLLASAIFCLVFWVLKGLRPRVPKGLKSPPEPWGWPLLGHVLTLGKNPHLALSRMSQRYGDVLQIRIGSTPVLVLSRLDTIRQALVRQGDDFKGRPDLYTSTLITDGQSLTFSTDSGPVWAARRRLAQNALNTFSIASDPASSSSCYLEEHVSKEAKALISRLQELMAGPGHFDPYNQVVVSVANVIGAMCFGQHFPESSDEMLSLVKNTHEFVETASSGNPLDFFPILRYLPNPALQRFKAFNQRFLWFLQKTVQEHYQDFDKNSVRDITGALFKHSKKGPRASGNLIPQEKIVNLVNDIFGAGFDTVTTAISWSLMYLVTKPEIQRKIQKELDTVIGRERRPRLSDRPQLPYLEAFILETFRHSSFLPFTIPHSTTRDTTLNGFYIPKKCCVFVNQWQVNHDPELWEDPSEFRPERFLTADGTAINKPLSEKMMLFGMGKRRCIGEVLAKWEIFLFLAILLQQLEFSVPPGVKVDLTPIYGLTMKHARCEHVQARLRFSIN
Chain of Lysosomal acid glucosylceramidase (Homo sapiens) (P04062 whole entry, looked up): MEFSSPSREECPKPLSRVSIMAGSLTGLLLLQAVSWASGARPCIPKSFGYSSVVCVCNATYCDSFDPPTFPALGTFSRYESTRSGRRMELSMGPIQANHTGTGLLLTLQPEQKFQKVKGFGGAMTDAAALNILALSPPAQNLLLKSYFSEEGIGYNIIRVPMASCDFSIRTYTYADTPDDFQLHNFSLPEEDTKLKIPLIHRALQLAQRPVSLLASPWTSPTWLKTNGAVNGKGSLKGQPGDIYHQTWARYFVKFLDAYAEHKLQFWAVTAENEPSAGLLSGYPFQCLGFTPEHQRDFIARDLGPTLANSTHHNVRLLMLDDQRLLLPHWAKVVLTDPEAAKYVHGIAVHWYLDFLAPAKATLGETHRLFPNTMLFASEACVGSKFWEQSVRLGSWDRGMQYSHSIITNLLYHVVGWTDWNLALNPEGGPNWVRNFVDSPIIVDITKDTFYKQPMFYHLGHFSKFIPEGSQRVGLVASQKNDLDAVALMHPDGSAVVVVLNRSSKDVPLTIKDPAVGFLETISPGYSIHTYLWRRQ
Chain of Cytochrome P450 2C9 (Homo sapiens) (P11712 whole entry, looked up): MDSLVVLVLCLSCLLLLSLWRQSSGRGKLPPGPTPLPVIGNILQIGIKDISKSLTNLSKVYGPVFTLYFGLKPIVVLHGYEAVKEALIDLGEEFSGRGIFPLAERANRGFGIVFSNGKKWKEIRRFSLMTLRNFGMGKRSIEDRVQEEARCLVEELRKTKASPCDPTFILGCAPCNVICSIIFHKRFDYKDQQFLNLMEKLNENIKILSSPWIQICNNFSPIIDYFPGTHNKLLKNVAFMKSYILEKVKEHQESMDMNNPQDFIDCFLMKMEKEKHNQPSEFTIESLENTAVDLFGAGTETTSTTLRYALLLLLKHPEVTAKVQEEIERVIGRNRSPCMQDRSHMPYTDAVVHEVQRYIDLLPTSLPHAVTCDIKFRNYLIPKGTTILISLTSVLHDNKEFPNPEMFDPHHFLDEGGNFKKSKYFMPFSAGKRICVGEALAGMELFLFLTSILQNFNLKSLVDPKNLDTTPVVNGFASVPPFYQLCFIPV
Chain of Ubiquitin carboxyl-terminal hydrolase 1 (Homo sapiens) (O94782 whole entry, looked up): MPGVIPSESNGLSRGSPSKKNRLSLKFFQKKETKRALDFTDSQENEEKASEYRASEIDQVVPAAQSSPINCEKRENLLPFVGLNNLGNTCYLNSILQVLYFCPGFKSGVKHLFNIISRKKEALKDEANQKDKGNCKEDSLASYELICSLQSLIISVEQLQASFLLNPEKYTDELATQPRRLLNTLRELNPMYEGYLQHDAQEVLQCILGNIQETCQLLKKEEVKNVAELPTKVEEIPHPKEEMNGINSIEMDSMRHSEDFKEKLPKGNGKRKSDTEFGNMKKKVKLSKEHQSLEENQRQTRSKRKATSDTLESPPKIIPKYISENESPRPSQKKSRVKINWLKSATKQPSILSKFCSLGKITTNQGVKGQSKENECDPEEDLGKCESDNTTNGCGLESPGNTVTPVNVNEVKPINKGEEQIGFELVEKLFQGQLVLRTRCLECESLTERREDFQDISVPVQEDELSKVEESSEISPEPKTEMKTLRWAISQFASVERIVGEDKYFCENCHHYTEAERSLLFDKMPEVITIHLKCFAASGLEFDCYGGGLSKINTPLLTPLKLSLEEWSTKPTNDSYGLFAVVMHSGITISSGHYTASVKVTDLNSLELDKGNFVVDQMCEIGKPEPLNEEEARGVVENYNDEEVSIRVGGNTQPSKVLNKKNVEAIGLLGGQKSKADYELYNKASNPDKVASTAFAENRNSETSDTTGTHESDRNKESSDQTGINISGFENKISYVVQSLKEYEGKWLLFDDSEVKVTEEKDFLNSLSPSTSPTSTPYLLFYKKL

CN1CCC2(CC1)CCN(S(=O)(=O)c1ccccc1)CC2
8%: max response [8, 17]
9.03%: max response [8, 18]
inactive: Potency [1] > 11.4 µM | activity change, negative = inhibition [2] -4.78% | Potency [3] | activity, negative = inhibition [4] -1.02% | Potency [5] > 46 µM | Potency [6] | Potency [7] | activity change, negative = inhibition [8] -2.86% | outcome [9]

N#Cc1ccc(CN2CCC3(CC2)CCN(C(=O)c2cc(C(F)(F)F)cc(C(F)(F)F)c2)CC3)cc1
inactive: Potency [1] > 11.4 µM | activity change, negative = inhibition [2] 7.04% | Potency [3] | activity, negative = inhibition [4] 3.33% | Potency [5] > 46 µM | Potency [6] | Potency [7] | activity change, negative = inhibition [8] 1.9% | outcome [9]
11%: max response [8, 18]
7.25%: max response [8, 17]

CN1CCCC2(CCN(C(=O)c3cc(C(F)(F)F)cc(C(F)(F)F)c3)CC2)C1
inactive: Potency [1] > 11.4 µM | activity change, negative = inhibition [2] 5.94% | Potency [3] | activity, negative = inhibition [4] 4.14% | Potency [5] > 46 µM | Potency [6] | Potency [7] | activity change, negative = inhibition [8] 3.25% | outcome [9]
23.1%: max response [8, 18]
17.7%: max response [8, 17]

O=C(c1cccc(F)c1)N1CCC2(CCN(Cc3ccncc3)CC2)CC1
11.8%: max response [8, 18]
inactive: Potency [1] > 11.4 µM | activity change, negative = inhibition [2] -25.9% | activity, negative = inhibition [4] -0.6% | Potency [5] > 46 µM | Potency [6] | Potency [7] | Potency [11] | activity change, negative = inhibition [8] 2.27% | outcome [9]
4.86%: max response [8, 17]
active: Potency [3] 12.6 µM | Potency [10] 2.51 µM

CC(C)CN1CC2(CCN(C(=O)c3cccc(F)c3)CC2)C1
inactive: Potency [1] > 11.4 µM | activity change, negative = inhibition [2] 10.2% | Potency [3] | activity, negative = inhibition [4] -19.8% | Potency [5] > 46 µM | Potency [6] | Potency [7] | activity change, negative = inhibition [8] 2.36% | outcome [9]
11.5%: max response [8, 17]
16.2%: max response [8, 18]

Cc1cnc(CNc2ncnc3ccc(-c4cccc(C#N)c4)cc23)cn1
8.37%: max response [8, 18]
-3.07%: max response [8, 17]
inactive: Potency [1] > 11.4 µM | activity change, negative = inhibition [2] -21.7% | activity, negative = inhibition [4] -7.7% | Potency [12] > 46 µM | Potency [5] > 46 µM | Potency [6] | Potency [7] | Potency [11] | Potency [14] | outcome [15] | activity change, negative = inhibition [8] 11.4% | Potency [16] | outcome [9]
active: Potency [3] 0.398 µM | Potency [13] 3.16 µM
